NS1 function inh = influenza NS1 inhibition; AID 2326; Potency, µM (series often up to 46.1 µM); 0.4% of 270,000 active; calls by dose curve; note: actives are rising curves; nearly all actives have a fitted effect of over 50% in size
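Growth recovery, yeast-based: influenza A NS1 expressed in S. cerevisiae causes slow growth, and suppressors are detected by OD600. The parent strain without NS1 is used as positive control.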
Pf growth 48h = P. falciparum growth inhibition at 48 hours (one generation); P. falciparum luciferase growth in erythrocytes, 48 h; Potency, µM (doses to about 28.7 µM), hits mostly inhibitors; 5.9% of 310,000 active; AID 504832
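Luciferase-expressing P. falciparum in infected erythrocytes (2% hematocrit, 0.1% parasitemia final) in RPMI 1640/0.5% Albumax were exposed to compound for 48 hours at 37 C, 5% CO2; growth read as luminescence.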
Shiga inhibitor = blocks Shiga toxin action in Vero cells | Vero cells, Shiga toxin protein synthesis inhibition reporter | inhibition, % at 38.7 µM | 9.2% of 290,000 active | AID 2315; in the data active = inhibition mostly above about 28%, no sharp cut-off; inactive = mostly below about 43%
Pf growth 96h = inhibits malaria parasite growth, 96 h. P. falciparum luciferase reporter growth, 96 h. Potency, µM (doses to about 28.7 µM), hits mostly inhibitors. 6.9% of 320,000 active
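P. falciparum expressing integrated firefly luciferase grown in erythrocytes (2% hematocrit, 0.05% parasitemia final) with compounds for 96 hours at 37 C, 5% CO2. Growth inhibition read as loss of luminescence after adding luciferase detection reagent.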
FBPA Giardia inh = Giardia lamblia aldolase inhibition; purified Giardia FBPA; Potency, µM (doses to about 59.6 µM), hits mostly inhibitors; 0.71% of 290,000 active; note: nearly all actives have a fitted effect of over 55% in size
Target sequence (A8B2U2 whole entry, looked up): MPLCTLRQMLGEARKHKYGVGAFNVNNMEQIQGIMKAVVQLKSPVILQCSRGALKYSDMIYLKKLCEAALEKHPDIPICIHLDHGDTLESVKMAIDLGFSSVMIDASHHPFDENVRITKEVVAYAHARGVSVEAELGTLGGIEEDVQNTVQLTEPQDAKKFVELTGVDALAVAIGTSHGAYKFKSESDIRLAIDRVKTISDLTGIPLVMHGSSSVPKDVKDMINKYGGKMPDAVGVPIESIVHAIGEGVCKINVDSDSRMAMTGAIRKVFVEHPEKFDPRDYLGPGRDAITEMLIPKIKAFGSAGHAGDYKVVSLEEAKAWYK
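Giardia FBPA (40 nM reagent) was preincubated 10 min at RT with compound (up to 57.5 uM final), then substrate plus GAPDH/TPI/NAD/arsenate coupling system with diaphorase/resazurin was added; resorufin fluorescence (525/598 nm) was read after 20 min.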
CHX counter = affects cycloheximide protein synthesis inhibition readout, counter-screen | max response, % | cell reporter, cycloheximide protein synthesis inhibition counterscreen | 12% of 300,000 active; in the data active = max response mostly above about 13%, no sharp cut-off; inactive = mostly below about 14%; note: read at 38.3 µM for the half of the compounds with a filed dose
Large screens that a line does not name were inactive. Compounds with a hit are over-represented: about 21% of the library has one in this group of screens. Unless noted, calls come from the whole dose curve; as a rule, active = well fitted curve in the direction sought with a large enough effect; inconclusive = small, poorly fitted or top-dose-only effect, or another doubt; inactive = no such curve, though single readings can be large; an effect the other way counts as inactive or inconclusive.

N#Cc1cccc(NC(=O)N2CC[C@@]3(CCCNC3)C2)c1	none (no result: NS1 function inh, Pf growth 48h, Shiga inhibitor, Pf growth 96h, CHX counter)
Cc1nc2c(oc3ccccc32)c(=O)o1	Pf growth 48h inconclusive, Shiga inhibitor 144, CHX counter 88 (no result: Pf growth 96h)
COc1ccc(CCNC(=S)NNC(=O)c2c(Br)c(C)nn2C)cc1OC	Pf growth 96h inconclusive (no result: FBPA Giardia inh)
COc1cc2c(cc1OC)-c1cc3nc4ccccc4nc3n1C(C)(C)C2	none (no result: NS1 function inh, Pf growth 48h, Shiga inhibitor, Pf growth 96h, CHX counter)
COc1cc(NC(C)CCCN)c2ncccc2c1Oc1ccccc1 (centres undefined)	Pf growth 48h inconclusive, Pf growth 96h 2.08µM, FBPA Giardia inh inconclusive
COc1cc(C(=O)O/N=C(\N)c2cccc([N+](=O)[O-])c2)cc(OC)c1OC	none
C=CCn1c(C(c2ccccc2)c2ccccc2)n[nH]c1=S	Pf growth 96h 3.7µM
CCC(C)Oc1cccc(C(=O)Nc2ccccc2N2CCOCC2)c1 (centres undefined)	Pf growth 48h 10µM
N#CCC(=O)Nc1ccc(C(=O)NCc2cccc(Cl)c2)cc1	Pf growth 96h inconclusive
COCCN1C(=O)c2ccc(C(=O)NCc3ccco3)cc2C1=O	none (no result: FBPA Giardia inh)
CCCC(C)NC(=O)Cn1c(=O)c2c(ncn2CCC(C)C)n(Cc2ccccc2)c1=O (centres undefined)	Pf growth 48h inconclusive, Pf growth 96h inconclusive
COc1ccc(S(=O)(=O)Nc2cc(C(=O)NCCC(C)C)ccc2N2CCOCC2)cc1	Pf growth 48h 8.28µM, Pf growth 96h inconclusive
Cc1ccccc1SCC(=O)N/N=C/c1ccc(F)cc1	none
COc1ccccc1N(CC(O)COc1ccccc1C)S(=O)(=O)c1ccccc1 (centres undefined)	Pf growth 48h inconclusive, Pf growth 96h 10µM
COc1ccc(CCNC(=O)c2c(C)nc3ccccn23)cc1	Pf growth 48h inconclusive, Pf growth 96h 11.7µM (no result: NS1 function inh)
Clc1ccc(NNc2ccnc3cc(Cl)ccc23)cc1	Pf growth 48h 1.7µM, Pf growth 96h 1.7µM
Cc1cccc(CN2CCc3c([nH]c4ccccc34)C2CC(C)C)n1 (centres undefined)	Pf growth 48h 9.3µM, Pf growth 96h 10µM
Cc1ccc(S(=O)(=O)N2CCN(C(=O)c3ccc(Br)o3)CC2)c(C)c1	Pf growth 48h 6.57µM, Pf growth 96h inconclusive
Cc1cc(C(=O)OCc2nnc(-c3ccccc3)o2)c(C)n1-c1ccccc1	none
CCOC(=O)C1(CCOc2ccccc2)CCN(Cc2ccc(O)c(OC)c2)CC1	Pf growth 48h 11.7µM
CC(C)c1ccc(/C=N/n2cnnc2)cc1	none
Cc1c(C)c(C)c(S(=O)(=O)Nc2ccc3[nH]c(=O)[nH]c3c2)c(C)c1C	none
c1ccc2c(c1)Cc1cc(CN3CCOCC3)ccc1-2	Shiga inhibitor 76, CHX counter 41 (no result: Pf growth 96h)
Cc1sc(NC(=O)C2C3CCC(O3)C2C(=O)O)nc1-c1ccc(CC(C)C)cc1 (centres undefined)	Shiga inhibitor 80, CHX counter 42
COc1ccc(NC(=O)CCCCn2c(=O)[nH]c3ccccc3c2=O)cc1	Pf growth 48h inconclusive
CCCCSc1nc2sc3c(c2c(=O)n1-c1ccc(C)cc1)CCN(C)C3	Pf growth 48h inconclusive, Pf growth 96h inconclusive
Cc1ccc(S(=O)(=O)N2CCN(C(=O)COc3ccc(Br)cc3)CC2)cc1	Pf growth 48h 13.1µM, Pf growth 96h inconclusive (no result: NS1 function inh, Shiga inhibitor, FBPA Giardia inh, CHX counter)
O=C(NCCCN1CCCC1)c1ccc2c(c1)N(Cc1ccccc1F)C(=O)c1ccccc1S2=O (centres undefined)	Pf growth 48h inconclusive
O=C(O)c1cc(S(=O)(=O)N2CCCCC2)ccc1N1CCCCC1	none (no result: NS1 function inh, Shiga inhibitor, FBPA Giardia inh, CHX counter)
COc1ccc(Cl)cc1NC(=O)C/C(C)=N/NC(=O)C(=O)NCc1ccccc1	none
COc1cccc(Nc2nc(C)nc3c2oc2ccccc23)c1	none
CCN(CC)CCn1c(NS(=O)(=O)c2ccc(Cl)cc2)nc2ccccc21	Pf growth 96h inconclusive (no result: Pf growth 48h)
CCOC(=O)c1c(NC(=O)c2cccs2)sc2c1CCN(C(=O)OCC)C2	Pf growth 48h inconclusive
Cc1ccc(S(=O)(=O)N[C@H](C(=O)N2CCC(C(=O)N[C@@H](CC(=O)O)C(=O)O)CC2)C(C)C)cc1	none
O=C(NCCc1ccccc1)/C(=C\c1cccc([N+](=O)[O-])c1)NC(=O)c1ccco1	Pf growth 48h inconclusive
CCOc1c2ccc(C(=O)NCC34CC5CC(CC(C5)C3)C4)cc2nn1CC	Pf growth 96h inconclusive
COc1ccc(NC(=S)Nc2ccc3nsnc3c2)cc1	Pf growth 96h 0.23µM, FBPA Giardia inh inconclusive, CHX counter 41
O=c1nc2n(c3cc(Cl)c(S(=O)(=O)N4CCOCC4)cc13)CCCCC2	Pf growth 96h 9.3µM
COc1ccc(NC(=O)c2nc(SC)ncc2Cl)cc1	none
N#Cc1cc(-c2ccccc2)cn(Cc2c(Cl)cccc2Cl)c1=O	Pf growth 48h inconclusive, Pf growth 96h 1.7µM
CC(=O)Nc1ccc(S(=O)(=O)c2ccc([N+](=O)[O-])cc2)cc1	Pf growth 48h inconclusive

Compound activity (PubChem)
